The values that follow come from PubChem BioAssay.

Active and inactive are the calls of the source. Unless noted, how the calls were made is not given here.

Assay [1] in a line: compound effects on lung adenocarcinoma cell viability – A549, calcein-AM fluorescence, 48 h, basal, profiling panel (AID 1162). Further: test concentration not given here. Conditions: higher = more signal.
Assay [2] in a line: compound effects on differentiated 3T3-L1 adipocyte viability – cell-based, 3T3-L1 adipocytes, calcein-AM fluorescence, 48 h, basal, profiling panel (AID 1163). Further: test concentration not given here. Conditions: 3T3-L1 adipocytes viability, higher = more signal.
Assay [3] is described as follows: compound effects on hepatocellular carcinoma cell viability – HepG2, calcein-AM fluorescence, 48 h, basal, profiling panel (AID 1164). Further: test concentration not given here. Conditions: higher = more signal.
A short description of assay [4]: compound effects on multiple myeloma cell viability – MM1S, calcein-AM fluorescence, 48 h, basal, profiling panel (AID 1165).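 Further: viability of MM1S multiple myeloma cells under basal unstimulated conditions; test concentration not given here.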 Particulars: higher = more signal.
Assay [5] can be described thus: calcein-AM signal in unstimulated myeloma cells – cell-based, calcein-AM fluorescence, 48 h, PK04 Diversity Set, profiling panel (AID 1166).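 Further: cells grown under basal conditions without added stimulus; test concentration not given here.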 Conditions: RPMI8226 myeloma viability, higher = more signal.
The nature of assay [6]: JC-1 mitochondrial signal, unstimulated HepG2 cells – cell-based, JC-1 fluorescence, 24 h, 100 nL compound, profiling panel (AID 1167). Further: test concentration not given here. Conditions: HepG2 mitochondrial potential, higher = more signal.
Assay [7] in a line: JC-1 mitochondrial signal, unstimulated adipocytes – cell-based, JC-1 fluorescence, 3T3-L1 adipocytes, 24 h, 100 nL compound, profiling panel (AID 1168). Further: test concentration not given here. Conditions: JC-1 mitochondrial fluorescence, higher = more signal, called active from +8 up or from −8 down.
The nature of assay [8]: JC-1 mitochondrial signal, unstimulated myeloma cells – cell-based, JC-1 fluorescence, RPMI8226, 24 h, 100 nL compound, profiling panel (AID 1169). Further: test concentration not given here. Particulars: JC-1 mitochondrial potential fluorescence, higher = more signal.
A short description of assay [9]: JC-1 mitochondrial signal, unstimulated MM1S myeloma – cell-based, JC-1 fluorescence, 24 h, 100 nL compound, profiling panel (AID 1170). Further: test concentration not given here. Particulars: MM1S mitochondrial potential, higher = more signal.
Assay [10] can be described thus: resazurin metabolic signal in A549 cells – cell-based, resazurin fluorescence, 24 h, PK04 Diversity Set, profiling panel (AID 1171). Further: test concentration not given here. Conditions: A549 viability, higher = more signal, called active from +8 up or from −8 down.
A short description of assay [11]: resazurin metabolic signal in HepG2 cells – cell-based, resazurin fluorescence, 24 h, PK04 Diversity Set, profiling panel (AID 1172). Further: test concentration not given here. Conditions: HepG2 viability, higher = more signal.
Assay [12] in a line: budding yeast growth changes without added modifier – OD600, strain BY4716, 24 h, basal condition, primary screen (AID 1173). Conditions: S. cerevisiae BY4716 growth, OD600, 24 h; higher = more signal, called active from +8 up or from −8 down.
Assay [13] is described as follows: viability profiling in MM1S myeloma cells – cell-based, resazurin fluorescence, basal, 24 h, PK04 Diversity Set, profiling panel (AID 1174). Further: test concentration not given here. Particulars: higher = more signal, called active from +8 up or from −8 down. On the technique in general: The colour change of resazurin is a common sign of viable cells or microbes.
The target of assay [14] is Dihydroorotate dehydrogenase (quinone), mitochondrial (Plasmodium falciparum (isolate 3D7)) (UniProt Q08210). The experiment in a line: inhibition of P. falciparum DHODH – biochemical, C-terminal His tag, absorbance 600 nm, primary screen (AID 1175).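 Further: recombinant parasite enzyme with a five histidine tag at its C terminus; test concentration not given here.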 Particulars: PfDHODH enzyme, DCIP absorbance 600 nm; higher = more signal, called active from +8 up or from −8 down.
The nature of assay [15]: inhibition of PAO1 biofilm formation – strain PAO1, LB-PBS medium, absorbance 600 nm, primary screen (AID 1176). Further: test concentration not given here. Conditions: P. aeruginosa PAO1 growth/biofilm, A600, 12 h; higher = more signal.
A short description of assay [16]: growth modulation of vineyard yeast isolate – strain RM11-1a, OD600, basal, 24 h, primary screen (AID 1177).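 Further: cultures grown under basal conditions with no added stressor; test concentration not given here.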 Conditions: S. cerevisiae RM11-1a growth, OD600, 24 h; higher = more signal, called active from +8 up or from −8 down.
Assay [17] can be described thus: growth of efflux-deficient E. coli DRC39 – strain DRC39, OD650, 24 h, E. coli filamentation inducers, primary screen (AID 1178).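 Further: growth measured as culture turbidity by optical density at 650 nm; test concentration not given here.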 Conditions: E. coli DRC39 acrAB, higher = more signal, called active from +8 up or from −8 down.
Assay [18] in a line: growth of efflux-deficient E. coli DRC39 – strain DRC39, OD650, 48 h, E. coli filamentation inducers, primary screen (AID 1179).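 Further: screen aims at cell division blockers that make cells filament.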 Particulars: E. coli DRC39 delta-acrAB growth, higher = more signal, called active from +8 up or from −8 down.
Assay [19] is described as follows: viability profiling in RPMI8226 myeloma cells – cell-based, resazurin fluorescence, basal, 24 h, PK04 Diversity Set, profiling panel (AID 1180).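 Further: RPMI8826 multiple myeloma cell line at 5000 cells per well; test concentration not given here.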 Conditions: higher = more signal.
Assay [20] addresses E3 ubiquitin-protein ligase XIAP (Homo sapiens) (UniProt P98170). Description: small molecules binding XIAP protein – biophysical, small-molecule microarray, fluorescence 635 nm, primary screen (AID 1181).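 Further: score merges 667 nm emission and signal to noise over triplicate slides.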 Particulars: higher = more signal.

E3 ubiquitin-protein ligase XIAP (Homo sapiens), sequence (P98170 whole entry, looked up): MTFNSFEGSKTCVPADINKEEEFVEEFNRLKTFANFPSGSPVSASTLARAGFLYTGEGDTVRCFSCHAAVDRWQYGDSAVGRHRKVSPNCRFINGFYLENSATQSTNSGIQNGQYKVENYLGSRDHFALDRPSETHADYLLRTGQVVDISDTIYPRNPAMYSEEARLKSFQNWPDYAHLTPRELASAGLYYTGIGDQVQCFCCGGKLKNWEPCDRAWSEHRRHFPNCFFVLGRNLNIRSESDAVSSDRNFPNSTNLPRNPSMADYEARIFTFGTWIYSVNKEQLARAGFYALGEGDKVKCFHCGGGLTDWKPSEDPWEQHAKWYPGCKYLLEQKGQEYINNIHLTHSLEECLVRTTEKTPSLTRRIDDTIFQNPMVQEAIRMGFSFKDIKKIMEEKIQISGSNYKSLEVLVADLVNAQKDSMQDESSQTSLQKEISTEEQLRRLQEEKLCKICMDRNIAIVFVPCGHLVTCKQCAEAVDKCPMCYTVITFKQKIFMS
Dihydroorotate dehydrogenase (quinone), mitochondrial (Plasmodium falciparum (isolate 3D7)), sequence (Q08210 whole entry, looked up): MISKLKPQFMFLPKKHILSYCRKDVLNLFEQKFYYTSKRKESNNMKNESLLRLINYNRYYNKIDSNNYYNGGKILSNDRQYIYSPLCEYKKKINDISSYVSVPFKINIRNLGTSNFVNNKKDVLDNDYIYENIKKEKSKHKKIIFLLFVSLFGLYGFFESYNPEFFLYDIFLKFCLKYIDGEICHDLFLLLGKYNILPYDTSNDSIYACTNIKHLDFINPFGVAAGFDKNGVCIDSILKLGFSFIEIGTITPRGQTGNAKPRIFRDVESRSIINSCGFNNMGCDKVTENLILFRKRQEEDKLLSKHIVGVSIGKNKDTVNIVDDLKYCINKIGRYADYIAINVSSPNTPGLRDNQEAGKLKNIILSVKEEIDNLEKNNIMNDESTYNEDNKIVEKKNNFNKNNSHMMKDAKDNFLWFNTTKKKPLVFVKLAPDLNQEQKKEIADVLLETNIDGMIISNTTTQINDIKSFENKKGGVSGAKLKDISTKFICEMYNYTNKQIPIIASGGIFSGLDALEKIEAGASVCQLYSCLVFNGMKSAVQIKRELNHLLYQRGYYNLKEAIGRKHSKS

Regarding `CC(C)[C@@H](OCc1ccccc1)[C@H](C)CON=C1[C@H]2CCn3c(=O)n(-c4ccccc4)c(=O)n3[C@H]2[C@H](O)[C@@H]2O[C@H]12`, the z-score in assay [1] was -0.27; in assay [2], -0.104; in [3] it was -1.31; in [4], -2.72; in [5], -2.22; in [6], -2.12. Moreover, the z-score in assay [7] was 0.197 (inactive); in [8], -0.654; in assay [9], -0.375; in [10] it was -1 (inactive); in assay [11] it was -0.486; in [12] it was -1.96 (inactive). The z-score is -0.704 (inactive) in [13]; -0.348 (inactive) in assay [15]; -0.402 (inactive) in [16]; 0.961 (inactive) in assay [17]; 0.876 (inactive) in assay [18]; -0.789 in assay [19]. Moreover, the composite z-score was -1.78 (inactive) in assay [14] and -0.193 in [20].
Turning to `CCOC(=O)NN=C1C[C@@H](O)[C@@H](O)[C@@H]2[C@@H]3C(=O)N(CC)C(=O)[C@@H]3CC[C@H]12`, the z-score in [1] was 0.258; in assay [2], -0.588; in assay [3], 0.527; in [4], 0.464; in assay [5], 0.268; in [6], 0.987. Also, the z-score was -0.557 (inactive) in assay [7]; -0.241 in assay [8]; -0.809 in assay [9]; -0.653 (inactive) in [10]; -0.635 in assay [11]; 0.467 (inactive) in [12]. The z-score is -2.97 (inactive) in assay [13]; 0.0578 (inactive) in assay [15]; 0.355 (inactive) in [16]; 0.334 (inactive) in assay [17]; 0.388 (inactive) in [18]; -1.04 in assay [19]. In addition, the figures for the composite z-score in [14] and in assay [20] were 0.463 (inactive) and 0.0119, respectively.
For `CON=C(C)CCN1CCCCc2nc(C)c(C)cc21`, the z-score was 1.03 in assay [1]; -0.269 in assay [2]; 0.564 in assay [3]; -0.254 in [4]; 0.371 in assay [5]; -0.955 in assay [6]. In addition, the z-score in assay [7] is -1.41 (inactive); in assay [8], -0.174; in assay [9], 0.289; in [10] it was -0.0601 (inactive); in assay [11], -0.18; in [12] it was -0.571 (inactive). In addition, the z-score in assay [13] is 0.183 (inactive); in assay [15], 0.323 (inactive); in [16], -0.11 (inactive); in assay [17], 0.852 (inactive); in assay [18], -0.78 (inactive); in [19], 0.6. Further, the composite z-score in [14] is -1.07 (inactive); in assay [20], 0.496.
Turning to `COC(=O)C1=C(C)N(Cc2ccccc2)C2=C3C(=O)OCC[C@@H]3[C@@](O)(C(=O)OC)C(=O)N2[C@@H]1c1ccccc1`, the z-score in assay [1] was 1.62; in assay [2], -0.792; in [3], 0.24; in assay [4], 0.489; in assay [5] it was -0.755; in assay [6], 1.85. Also, the z-score in assay [7] was -1.11 (inactive); in [8] it was -0.391; in assay [9], -0.91; in [10] it was 0.56 (inactive); in assay [11], 1.11; in [12] it was -0.319 (inactive). Moreover, the z-score is -1.3 (inactive) in assay [13]; -0.458 (inactive) in [15]; 0.681 (inactive) in [16]; 0.933 (inactive) in [17]; 0.575 (inactive) in assay [18]; -0.0018 in assay [19]. The composite z-score in assay [14] was 0.524 (inactive); in assay [20] it was -0.0931.
As for `CO[C@@H](C(C)C)[C@@H](C)C1OC(=O)CC1O` (stereo not given in full), the z-score in assay [1] was -0.729; in [2], -0.121; in assay [3], -0.349; in assay [4] it was 0.534; in [5], -0.908; in [6], -0.518. The z-score in [7] was -0.419 (inactive); in assay [8], -0.147; in [9], -0.0891; in assay [10] it was -0.196 (inactive); in assay [11], -0.544; in [12], -0.139 (inactive). The z-score was -0.766 (inactive) in [13]; -0.139 (inactive) in assay [15]; -0.622 (inactive) in assay [16]; 0.284 (inactive) in assay [17]; 0.468 (inactive) in [18]; -1.17 in [19]. Besides, the composite z-score in assay [14] was -0.531 (inactive); in assay [20], -0.0391.
With `CCCNC(=O)OC[C@H]1O[C@H](CCON=C2C[C@@H](O)[C@@H](O)[C@@H]3[C@@H]4C(=O)N(CC)C(=O)[C@@H]4CC[C@@H]23)C=C[C@@H]1Oc1ccc(OC)cc1`, the z-score in [1] is 0.778; in assay [2], 0.206; in [3] it was -0.652; in assay [4], -1.61; in assay [5] it was 0.141; in [6], -1.18. Besides, the z-score in [7] was -0.245 (inactive); in assay [8], 0.195; in [9], -0.39; in assay [10] it was -0.454 (inactive); in assay [11], -0.57; in assay [12], 0.0913 (inactive). For the same compound, the z-score in assay [13] was -0.791 (inactive); in assay [15], 0.429 (inactive); in [16] it was -0.32 (inactive); in assay [17], 0.74 (inactive); in assay [18] it was 0.658 (inactive); in assay [19], -1.02. Further, the composite z-score in assay [14] is -0.384 (inactive); in assay [20], -0.281.
For the compound `O=C1C[C@H](c2ccccc2)[C@H](c2ccc(Br)cc2)O1`, the z-score is 1.43 in assay [1]; 0.172 in assay [2]; -0.0656 in assay [3]; 0.342 in assay [4]; 1.08 in [5]; 1.19 in assay [6]. For the same compound, the z-score in assay [7] was 0.268 (inactive); in assay [8], 0.563; in [9], 0.891; in assay [10] it was -0.317 (inactive); in [11], -0.598; in assay [12], -8.77 (active). Also, the z-score is -0.118 (inactive) in assay [13]; 0.605 (inactive) in assay [15]; -2.74 (inactive) in assay [16]; 0.358 (inactive) in assay [17]; -1.67 (inactive) in assay [18]; 0.0497 in assay [19]. Also, the composite z-score is -1.24 (inactive) in assay [14] and -0.0438 in assay [20].
Regarding `C[C@H]1C=CCC(=O)OC[C@H](C)C(=O)N2CCC[C@H]2C(=O)OC1`, the z-score in assay [1] is -0.531; in assay [2], -1.21; in assay [3], -0.51; in assay [4], 0.391; in assay [5], 0.0245; in assay [6], 0.291. Also, the z-score was -0.696 (inactive) in assay [7]; -0.148 in assay [8]; -0.828 in [9]; 0.283 (inactive) in assay [10]; 0.976 in assay [11]; -0.18 (inactive) in assay [12]. The z-score in [13] was -0.0106 (inactive); in [15], -0.455 (inactive); in [16] it was 0.73 (inactive); in [17], 0.0678 (inactive); in assay [18] it was 0.205 (inactive); in [19] it was 0.818. Also, the composite z-score is -0.441 (inactive) in assay [14] and -0.102 in assay [20].
With `C[C@@H](c1ccccc1)N1C(=O)[C@H]2[C@H]3[C@H](O)[C@H](O)CC(=NOCc4ccccc4)[C@@H]3CC[C@H]2C1=O`, the z-score was 0.048 in assay [1]; -0.0375 in assay [2]; -0.628 in [3]; 0.67 in assay [4]; -2.15 in assay [5]; -0.265 in assay [6]. For the same compound, the z-score in assay [7] was -0.985 (inactive); in [8], -0.0343; in [9], 0.645; in assay [10], -0.273 (inactive); in [11], -0.511; in [12] it was -0.123 (inactive). The z-score in [13] is -0.457 (inactive); in [15] it was -0.0819 (inactive); in assay [16], -0.183 (inactive); in assay [17], -0.241 (inactive); in [18], -0.0934 (inactive); in assay [19], -0.181. Besides, the composite z-score in [14] is 0.805 (inactive); in assay [20] it was -0.185.
